# DT40 TDP1 CPT: growth inhibition of DT40 Tdp1-/-;hTDP1 cells with camptothecin (screen for TDP1 inhibitors); chicken DT40 Tdp1-/-;hTDP1 cells + 20 nM CPT, ATP luminescence, 48 h; 12% of 420,000 active; AID 686979; Potency, µM (highest dose often 46.2 µM), hits mostly inhibitors; also: nearly all actives have a fitted effect of over 55% in size
#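 Chicken DT40 Tdp1-/- cells stably complemented with human TDP1 were seeded at 400 cells/well in medium containing 20 nM camptothecin, exposed to pin-transferred compounds, and grown at 37 °C for at least 48 hr. Viability was read as ATP luminescence.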
# ClpP mod: qHTS Assay for Activators of ClpP; purified B. subtilis ClpP, FRET peptide cleavage, 20 min; Potency, µM (doses to about 57.5 µM); 1.9% of 340,000 active; AID 651965, 2013; active = well fitted falling curve with a large enough effect; inconclusive = small, poorly fitted or top-dose-only effect; inactive = no such curve, though single readings can be large or run the other way; also: the source files actives as falling curves though it sought activators and does not explain the sign; nearly all actives have a fitted effect of over 65% in size
# Target sequence (P80244 whole entry, looked up): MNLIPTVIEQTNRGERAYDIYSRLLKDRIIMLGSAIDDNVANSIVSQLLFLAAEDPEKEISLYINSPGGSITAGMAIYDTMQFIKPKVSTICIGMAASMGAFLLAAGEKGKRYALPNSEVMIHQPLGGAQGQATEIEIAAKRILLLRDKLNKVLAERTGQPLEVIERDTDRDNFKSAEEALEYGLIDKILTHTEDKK
#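 FRET quenching reversal measured ClpP activation: 10 microg/mL B. subtilis ClpP at pH 8 with the FRET-FV decapeptide, read at 430 nm after 320 nm excitation. The 20-min minus 0-min signal was scaled between DMSO/no-enzyme wells and ADEP (5.8 microM final).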
# D3 antag: antagonists of human D3 dopamine receptor; P35462; D3R cells, DiscoveRx beta-arrestin luminescence, antagonist mode; hits give low values; max response, negative = inhibition, %; 2.5% of 360,000 active; in the data active = max response below about -50%; inconclusive = no clear call, values can overlap the other calls
# Target sequence (P35462 whole entry, looked up): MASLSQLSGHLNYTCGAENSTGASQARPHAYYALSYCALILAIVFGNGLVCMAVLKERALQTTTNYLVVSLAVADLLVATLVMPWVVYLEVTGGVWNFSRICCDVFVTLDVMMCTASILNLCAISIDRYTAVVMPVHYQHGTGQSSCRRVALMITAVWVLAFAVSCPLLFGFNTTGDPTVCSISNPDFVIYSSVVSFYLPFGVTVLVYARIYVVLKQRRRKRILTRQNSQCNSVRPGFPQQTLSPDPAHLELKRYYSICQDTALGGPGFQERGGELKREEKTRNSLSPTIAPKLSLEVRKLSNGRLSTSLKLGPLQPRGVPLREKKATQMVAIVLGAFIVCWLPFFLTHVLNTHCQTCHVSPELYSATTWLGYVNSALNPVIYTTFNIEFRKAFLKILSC
#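 Cells expressing the human receptor were seeded at 1500 cells/well, incubated overnight at 37 degrees C in 5% CO2, then exposed to library compounds with dopamine controls for 90 minutes at 37 degrees C before luminescent detection.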
# IL-1B inflam inh: inflammasome signaling inhibition, IL-1 beta readout. THP-1 LPS/ATP IL-1B secretion, AlphaLISA, 16 h; hits give low values. activity change, % at 57.5 µM. 4.7% of 360,000 active. AID 743279; in the data active = activity change below about -50%; inconclusive = mostly about -30% to -49%
#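 THP-1 cells pretreated 1 hr with compounds (up to 57.5 uM final), then stimulated with LPS (250 ng/mL final) plus ATP (1.25 mM final); secreted IL-1B measured by AlphaLISA after 16 hr, decreased signal indicating inhibition.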
# DRD3 agonist: agonists of human D3 dopamine receptor. D3R DiscoveRx beta-arrestin cells, luminescence, 90 min. max activation, %. 0.58% of 410,000 active. AID 652048; in the data active = max activation above about 30%
#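 Agonist-mode cell screen: cells plated at 1500/well and incubated overnight at 37 °C, then exposed to library compounds for 90 min at 37 °C. Detection reagent was added for 30–60 min at room temperature, and luminescence was read.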
# DT40 TDP1 no CPT: qHTS for Inhibitors of human tyrosyl-DNA phosphodiesterase 1 (TDP1): qHTS in cells in absence of CPT; 15% of 420,000 active; DT40 Tdp1-/- hTDP1 cells, no CPT, ATP luminescence, 48 h; Potency, µM (doses to about 46.2 µM), actives largely listed as inhibitors; also: nearly all actives have a fitted effect of over 55% in size
#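 DT40 Tdp1-/-;hTDP1 cells, no CPT (DMSO vehicle only), 400 cells/well; compounds pin-transferred; ≥48 hr, 37 °C; CellTiter-Glo 30 min RT dark, luminescence read.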
# A number is an active result; - = inactive; ? = inconclusive; . = no result given; [ ] = remark or other dose. Only some compounds are listed: those with a hit (about 21% of all), similar ones and a draw of the others. Unless noted, calls follow the shape of the dose curve; as a rule, active = well fitted inhibition curve with a large enough effect; inconclusive = small, poorly fitted or top-dose-only effect; inactive = flat fitted curve, though single readings scatter.
SMILES,DT40 TDP1 CPT,ClpP mod,D3 antag,IL-1B inflam inh,DRD3 agonist,DT40 TDP1 no CPT
COc1cccc(C(O)c2nc(-c3cccc(C(F)(F)F)c3)cs2)c1 (configuration not stated),-,-,-,-,-,0.581µM
CCCc1cc(=O)oc2cc(OCC(=O)NCCc3c[nH]c4ccc(OC)cc34)ccc12,16µM,-,-,-,-,15µM
CCCOc1ccccc1C1NC(=O)NC(C)=C1C(=O)OCCOC (configuration not stated),-,-,-,-,-,-
CCOC(=O)c1c(CN(CC)CC)n(C)c2cc(Br)c(O)cc12,-,.,-,-,-,?
O=C(Oc1c(-c2ccccc2Cl)oc2ccccc2c1=O)c1ccc(Cl)cc1,?,-,-,-,-,?
Cc1cccc(NS(=O)(=O)c2ccc(-n3cccn3)cc2)c1C,13µM,-,-,-,-,7.3µM
C[C@H](CO)N1C[C@H](C)[C@@H](CN(C)S(=O)(=O)c2ccc3ccccc3c2)OCc2cnnn2CCCC1=O,-,-,-,-,-,?
Cc1ccc(-c2nc(N3CCN(c4ccccc4Cl)CC3)c3ccccc3n2)cc1,-,-,.,.,-,-
COc1ccccc1Nc1ncnc2c1c(C)c(C)n2CCO,-,.,-,?,-,-
CCn1c(=O)cc(SCC(=O)N2CCN(C(=O)c3ccco3)CC2)c2ccccc21,-,-,-,-52,-,?
O=C(N/N=C/c1ccccc1[N+](=O)[O-])c1ccc2c(c1)OCCO2,-,.,-,-,-,-
Cc1ccccc1-c1nc(CS(=O)(=O)CC(=O)NCC(C)c2ccccc2)c(C)o1 (configuration not stated),?,-,.,.,-,16.4µM
Cc1ccc(C(C)C)c(OCC(=O)N/N=C/c2cccn2C)c1,?,-,-,-,31,15µM
COc1ccc(C(=O)OCCNC(=O)c2ccncc2)cc1OC,-,-,-,-,-,-
COc1ccc(C(=O)n2nc(-c3cccnc3)nc2NCc2ccccc2)cc1OC,-,-,.,.,-,?
Cc1ccc(C(=O)c2oc3ccccc3c2NC(=O)COc2ccc(Cl)c(C)c2)cc1,-,-,.,.,-,-
CCOc1ccccc1C(=O)N[C@H](C(=O)OCc1csc(CC(=O)Nc2ccc(C)cc2)n1)C(C)C,18µM,.,-,?,-,15µM
O=C(N/N=C/c1cc2c(cc1Cl)OCO2)c1ccc2c(c1)OCCO2,-,.,?,-58.4,-,?
O=C(O)c1ccc(Cn2cnc3c(=O)[nH]cnc32)cc1,-,-,-,-,-,-
COc1cccc(NC(=O)Cc2ccccc2)c1,-,-,-,-,-,-
Cc1ccc(C(=O)CSc2nc(C)cc(C)c2C(N)=O)cc1,?,-,-,-52,-,?
COc1cc(OC)c2ccc(=O)oc2c1C(CCN1CCCC1)c1ccc(N(C)C)cc1 (configuration not stated),9.2µM,-,-,-,-,?
O=C(CSc1nccn1Cc1ccc(Cl)cc1)Nc1nc2ccccc2s1,?,-,.,.,-,?
CCN1CCCc2cc(CN(CCN3CCOCC3)C(=S)Nc3ccc(C)cc3)ccc21,29µM,.,-,-,-,18µM
COc1ccccc1NC(=O)CCNS(=O)(=O)c1ccc2c(c1)CCN2C(=O)C1CC1,?,-,.,.,-,?
SMILES,DT40 TDP1 CPT,ClpP mod,D3 antag,IL-1B inflam inh,DRD3 agonist,DT40 TDP1 no CPT
CC1Cc2cc(/C=C3/SC(=S)NC3=O)ccc2O1 (configuration not stated),-,.,-,-,-,18µM
CCc1nc2c(OCCC3CCCCC3)cccn2c1N(C)C(=O)CC(C)C,21µM,-,-,?,-,10µM
N#C/C(=C\c1ccc[nH]1)C(=O)Nc1ccccc1F,-,-,-,-,-,-
CCCCN(CCCC)CP(=O)(c1ccccc1)c1ccccc1,16µM,-,-,-,-,15µM
COc1ccc(CCN(C(=O)C(F)(F)F)C(C(=O)NC2CCCCC2)c2ccc(C)s2)cc1 (configuration not stated),3.3µM,-,-,-,-,2.8µM
Cc1ccc(NC(=O)CN(C)CC(=O)Nc2cccc(F)c2)cc1S(=O)(=O)N1CCCCCC1,?,-,-,-77,-,?
CC(C)NS(=O)(=O)c1ccc(NC(=S)NC(=O)c2cccc([N+](=O)[O-])c2)cc1,-,-,-94,-,-,-
COc1cccc(NC(=O)CSc2nc3ccccc3nc2N2CCCC2)c1,?,-,-,-,-,?
CC(C)=CCCC(C)CN1CCC(N2CCC(C(=O)N3CCCC3)CC2)CC1 (configuration not stated),?,-,-,-,-,16.4µM
Cc1ccccc1OCC(=O)Nc1c(C)ccc2nsnc12,?,-,.,.,-,?
CCCOc1ccc(N2CC(C(=O)Nc3cccc(Cl)c3Cl)CC2=O)cc1 (configuration not stated),?,-,.,.,-,-
COc1ccc(-c2nc(-c3cccs3)c(-c3cccs3)[nH]2)cc1O,16µM,25µM,-,-,-,13µM
N#C/C(=C/C1=C(N2CCOCC2)C(=C/c2ccccc2)/CC1)C(=O)Nc1ccccc1F,13µM,.,-,-,-,16µM
N#Cc1cc2c(=O)n3ccccc3nc2n(-c2nnc(SCc3ccc(F)cc3)s2)c1=O,-,-,.,.,-,-
CCCCC(=O)OC1=C(C(=O)c2ccccc2)N(CCC)S(=O)(=O)c2ccccc21,3.3µM,-,.,.,-,2.9µM
CC(=O)Nc1cc(-c2cccnc2)cn2c(-c3cccc(C(F)(F)F)c3)cnc12,18µM,?,-,-,-,?
O=C(CCS(=O)(=O)c1ccccc1)Nc1nc2cc3c(cc2s1)OCCO3,?,-,-,?,-,?
COc1cc2c(cc1OC)[C@@H](NC(=O)C(C)C)[C@H](O)C2,-,-,-,-,-,-
COc1cccc(/C=C2\CCC(C3CCCC3)C2=O)c1OC (configuration not stated),?,.,-,-,-,?
CCN(CC)S(=O)(=O)c1ccc(NCc2ccccc2)nc1,-,?,-,-,33.0,-
CC(=O)c1sc2nsc(SCCN3CCCC3)c2c1N,25.9µM,-,-,-93.4,-,?

# Screening results deposited in PubChem by National Center for Advancing Translational Sciences (NCATS).
